Experimental data taken from PubChem BioAssay (Tox21).
Results filed as inconclusive are left out. Calls of active or inactive are those of the source. Unless noted, the call rests on the fitted dose curve; in most records, active means well fitted curve in the direction sought with a large enough effect in the repeat runs; inconclusive means weak or mixed curves; inactive means no such curve, though single readings can be large; an effect the other way counts as inactive or inconclusive.

Key:
[1] = qHTS assay to identify small molecule that activate the aryl hydrocarbon receptor (AhR) signaling pathway - cell viability counter screen (AID 743086);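 further: HepG2 liver cells carrying the AhR DRE luciferase reporter; series mostly up to about 70 µM; nearly all actives have a fitted effect of over 45% in size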
In short: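 HepG2-AhR-luc (HG2L7.5c1) cells, 4000/well, treated 24 h at 37 C with compound; viability measured as CellTiter-Fluor fluorescence after 30 min in the same wells as the luciferase read.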

[2] = biological target: Peroxisome proliferator-activated receptor gamma (Homo sapiens) (UniProt P37231); assay: qHTS assay to identify small molecule agonists of the peroxisome proliferator-activated receptor gamma (PPARg) signaling pathway (AID 743094; active means well fitted activation curve with a large enough effect in the signal ratio in the repeat runs, not every such curve was filed as active; the % refers to the signal ratio)
Sequence of Peroxisome proliferator-activated receptor gamma (Homo sapiens) (P37231 whole entry, looked up): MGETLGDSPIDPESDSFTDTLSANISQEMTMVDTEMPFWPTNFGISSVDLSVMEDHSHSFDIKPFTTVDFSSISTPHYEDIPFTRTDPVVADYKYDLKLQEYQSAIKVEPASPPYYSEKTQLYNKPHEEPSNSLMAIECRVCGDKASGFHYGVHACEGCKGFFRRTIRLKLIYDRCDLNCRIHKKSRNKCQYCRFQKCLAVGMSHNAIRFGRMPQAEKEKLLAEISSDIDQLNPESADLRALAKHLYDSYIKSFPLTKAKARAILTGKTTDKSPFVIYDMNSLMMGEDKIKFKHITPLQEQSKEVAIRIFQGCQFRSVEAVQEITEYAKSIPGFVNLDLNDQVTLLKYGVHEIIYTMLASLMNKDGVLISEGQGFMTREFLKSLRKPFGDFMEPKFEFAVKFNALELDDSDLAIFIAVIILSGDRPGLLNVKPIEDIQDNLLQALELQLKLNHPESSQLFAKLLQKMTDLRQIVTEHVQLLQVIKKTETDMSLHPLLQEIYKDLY
In short: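 HEK293H PPARg-bla cells, 5 h settle at 37C/5% CO2; compound (DMSO) 17 h, 37C; B/G FRET substrate 1 h RT; fluorescence intensity read-out. qHTS format.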

[3] = biological target: Peroxisome proliferator-activated receptor gamma (Homo sapiens) (UniProt P37231); assay: qHTS assay to identify small molecule antagonists of the peroxisome proliferator-activated receptor gamma (PPARg) signaling pathway (AID 743191; calls by dose curve; further: series mostly up to about 63 µM; nearly all actives have a fitted effect of over 30% in size)
In short: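 GeneBLAzer PPARg UAS-bla HEK293H cells, 5 h post-plating, exposed to compounds 17 h at 37C. LiveBLAzer B/G FRET substrate added for 1 h at room temperature; beta-lactamase reporter read by fluorescence intensity.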

[4] = qHTS assay for small molecule agonists of the antioxidant response element (ARE) signaling pathway (AID 743202; active means well fitted activation curve with a large enough effect in the signal ratio in the repeat runs, not every such curve was filed as active; the % refers to the signal ratio)
In short: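 HepG2 ARE-bla cells; 16 h treatment at 37 C; FRET-based beta-lactamase fluorescence read after 2 h substrate incubation at room temperature.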

[5] = qHTS assay for small molecule activators of the heat shock response signaling pathway - cell viability counter screen (AID 743209); further: nearly all actives have a fitted effect of over 50% in size
In short: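 HSE-bla HeLa; 1500 cells/well; overnight 37 C, 5% CO2; compound 5 h 37 C; LiveBLAzer B/G substrate 2.5 h RT; CellTiter-Glo 30 min RT; luminescence.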

[6] = qHTS assay for small molecule activators of the heat shock response signaling pathway (AID 743210; active means well fitted activation curve with a large enough effect in the signal ratio in the repeat runs, with a control signal flat, not every such curve was filed as active; the % refers to the signal ratio;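 further: HeLa cells with beta-lactamase reporter driven by heat shock elements; series mostly up to about 63 µM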)
In short: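 Following overnight attachment, HSE-bla HeLa cells received test compounds for 5 h at 37 C; beta-lactamase activity was then detected via FRET substrate fluorescence.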

[7] = qHTS assay to identify small molecule agonists of the peroxisome proliferator-activated receptor delta (PPARd) signaling pathway - cell viability counter screen (AID 743211); further: nearly all actives have a fitted effect of over 55% in size; further: potency means the concentration at half of the fitted maximal effect
In short: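 Viability of GeneBLAzer PPARd UAS-bla HEK293H cells was assessed after 17 h compound incubation at 37C, using CellTiter-Glo reagent added after the reporter read and luminescence recorded 30 min later.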

[8] = biological target: Peroxisome proliferator-activated receptor delta (Homo sapiens) (UniProt Q03181); assay: qHTS assay to identify small molecule agonists of the peroxisome proliferator-activated receptor delta (PPARd) signaling pathway (AID 743212; calls by dose curve)
Sequence of Peroxisome proliferator-activated receptor delta (Homo sapiens) (Q03181 whole entry, looked up): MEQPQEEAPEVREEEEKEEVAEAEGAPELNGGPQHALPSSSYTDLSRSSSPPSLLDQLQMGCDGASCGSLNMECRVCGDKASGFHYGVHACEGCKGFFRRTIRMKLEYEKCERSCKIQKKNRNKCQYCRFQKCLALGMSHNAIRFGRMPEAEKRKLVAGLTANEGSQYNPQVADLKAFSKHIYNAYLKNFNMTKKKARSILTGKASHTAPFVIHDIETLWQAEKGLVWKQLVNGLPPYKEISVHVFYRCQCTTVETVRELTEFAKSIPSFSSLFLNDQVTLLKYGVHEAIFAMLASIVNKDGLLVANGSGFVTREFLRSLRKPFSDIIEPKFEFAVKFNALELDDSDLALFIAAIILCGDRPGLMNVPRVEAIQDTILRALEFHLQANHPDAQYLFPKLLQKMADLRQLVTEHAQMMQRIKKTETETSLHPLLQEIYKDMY
In short: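 Tox21 library screened in GeneBLAzer PPARd UAS-bla HEK293H cells. After compound treatment at 37 C, a FRET-based beta-lactamase substrate was applied for 2 h and fluorescence recorded.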

[9] = qHTS assay to identify small molecule antagonists of the peroxisome proliferator-activated receptor delta (PPARd) signaling pathway - cell viability counter screen (AID 743213); further: nearly all actives have a fitted effect of over 50% in size
In short: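 Agonist-stimulated (L165041, 300 nM final) HEK293H PPARd UAS-bla cells are exposed to compounds for 17 h at 37 C, and ATP-based luminescence (CellTiter-Glo) from the same wells reports cytotoxicity.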

[10] = qHTS assay to identify small molecule agonists of the farnesoid-X-receptor (FXR) signaling pathway - cell viability counter screen (AID 743218); further: nearly all actives have a fitted effect of over 45% in size
In short: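 Luminescence from CellTiter-Glo, read after 30 min at RT, reports viability of GeneBLAzer FXR-UAS-bla HEK 293T cells treated 16 h with compounds in the wells used for the beta-lactamase reporter.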

[11] = biological target: Bile acid receptor (Homo sapiens) (UniProt Q96RI1); assay: qHTS assay to identify small molecule agonists of the farnesoid-X-receptor (FXR) signaling pathway (AID 743220; active means well fitted activation curve with a large enough effect in the signal ratio in the repeat runs, not every such curve was filed as active; the % refers to the signal ratio)
Sequence of Bile acid receptor (Homo sapiens) (Q96RI1 whole entry, looked up): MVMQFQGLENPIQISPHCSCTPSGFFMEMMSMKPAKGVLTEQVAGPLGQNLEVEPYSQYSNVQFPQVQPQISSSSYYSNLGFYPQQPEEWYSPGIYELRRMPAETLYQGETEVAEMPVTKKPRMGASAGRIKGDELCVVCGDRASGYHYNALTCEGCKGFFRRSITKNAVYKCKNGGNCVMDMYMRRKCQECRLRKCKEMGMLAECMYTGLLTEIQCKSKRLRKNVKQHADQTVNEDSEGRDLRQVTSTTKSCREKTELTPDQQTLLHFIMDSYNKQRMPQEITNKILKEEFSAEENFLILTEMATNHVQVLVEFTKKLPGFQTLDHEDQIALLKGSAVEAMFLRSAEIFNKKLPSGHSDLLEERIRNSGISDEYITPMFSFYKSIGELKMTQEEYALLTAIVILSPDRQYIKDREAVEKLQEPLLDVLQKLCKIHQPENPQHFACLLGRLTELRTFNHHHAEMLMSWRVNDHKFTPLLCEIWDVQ
In short: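 FXR-UAS-bla HEK 293T cells carrying a UAS-driven beta-lactamase reporter were plated for 5 h at 37C/5% CO2, then exposed to DMSO-dissolved Tox21 10K compounds for 16 h at 37C. A LiveBLAzer B/G FRET substrate was loaded for 2 h at room temperature before fluorescence reading.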

[12] = qHTS assay to identify small molecule antagonists of the farnesoid-X-receptor (FXR) signaling pathway - cell viability counter screen (AID 743221; active means well fitted cell-killing curve with a large enough effect in the repeat runs, not every such curve was filed as active; further: nearly all actives have a fitted effect of over 50% in size)
In short: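 Quantitative HTS of the Tox21 10K library run in parallel with the beta-lactamase reporter read. HEK 293T cells carrying a UAS-driven bla reporter got compound and 50 uM CDCA (final) for 16 h; ATP-based luminescence followed.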

[13] = biological target: Peroxisome proliferator-activated receptor delta (Homo sapiens) (UniProt Q03181); assay: qHTS assay to identify small molecule antagonists of the peroxisome proliferator-activated receptor delta (PPARd) signaling pathway (AID 743215; active means well fitted inhibition curve with a large enough effect in the signal ratio in the repeat runs, not every such curve was filed as active; the % refers to the signal ratio; further: series mostly up to about 62 µM)
In short: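 HEK293H GeneBLAzer PPARd UAS-bla reporter cells; cpd + L165041 300 nM final, 17 h 37 C; LiveBLAzer B/G FRET substrate 2 h RT; fluorescence intensity read-out. Antagonist mode.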

[14] = biological target: Vitamin D3 receptor (Homo sapiens) (UniProt P11473); assay: qHTS assay to identify small molecule agonists of the vitamin D receptor (VDR) signaling pathway (AID 743222; calls by dose curve)
Sequence of Vitamin D3 receptor (Homo sapiens) (P11473 whole entry, looked up): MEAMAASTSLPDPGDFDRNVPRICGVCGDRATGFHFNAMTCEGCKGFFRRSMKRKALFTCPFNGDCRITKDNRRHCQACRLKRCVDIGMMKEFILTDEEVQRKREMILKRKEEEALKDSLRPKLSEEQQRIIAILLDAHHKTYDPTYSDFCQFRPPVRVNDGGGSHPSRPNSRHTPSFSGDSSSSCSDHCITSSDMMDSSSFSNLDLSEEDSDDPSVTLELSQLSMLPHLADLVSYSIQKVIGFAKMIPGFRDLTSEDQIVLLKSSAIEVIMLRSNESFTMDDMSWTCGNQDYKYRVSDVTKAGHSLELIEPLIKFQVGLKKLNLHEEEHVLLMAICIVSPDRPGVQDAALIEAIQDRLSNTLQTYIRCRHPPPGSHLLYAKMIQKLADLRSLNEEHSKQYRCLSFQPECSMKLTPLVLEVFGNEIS
In short: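 Beta-lactamase reporter readout (LiveBLAzer B/G FRET, 2 h RT) in VDR-bla cells after 16 h compound treatment at 37C, 5% CO2; cells pre-incubated 4 h before pin transfer of DMSO solutions.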

[15] = biological target: Vitamin D3 receptor (Homo sapiens) (UniProt P11473); assay: qHTS assay to identify small molecule antagonists of the vitamin D receptor (VDR) signaling pathway (AID 743223; active means well fitted inhibition curve with a large enough effect in the signal ratio in the repeat runs, not every such curve was filed as active; the % refers to the signal ratio)
In short: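 Fluorescence from LiveBLAzer B/G FRET substrate, read after 2 h at room temperature, reflects beta-lactamase reporter activity in VDR-bla cells treated 16 h at 37C with compounds and agonist 1alpha,25-dihydroxyvitamin D3 (3 nM final).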

[16] = qHTS assay to identify small molecule agonists of the vitamin D receptor (VDR) signaling pathway - cell viability counter screen (AID 743224); further: nearly all actives have a fitted effect of over 50% in size; further: potency means the concentration at half of the fitted maximal effect
In short: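 Cytotoxicity counter screen: VDR-bla cells, 16 h compound exposure at 37C, 5% CO2; CellTiter-Glo luminescence, 30 min RT, same wells as bla read.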

[17] = qHTS assay to identify small molecule antagonists of the peroxisome proliferator-activated receptor gamma (PPARg) signaling pathway - cell viability counter screen (AID 743194); further: nearly all actives have a fitted effect of over 55% in size
In short: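 Cytotoxicity counter screen in PPARg-bla HEK293H cells, same wells as reporter assay. Compounds plus 50 nM rosiglitazone (final) for 17 h at 37 C, then viability read by CellTiter-Glo luminescence.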

[18] = qHTS assay for small molecule agonists of the antioxidant response element (ARE) signaling pathway - cell viability counter screen (AID 743203; calls by dose curve; further: nearly all actives have a fitted effect of over 55% in size)
In short: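 Luminescence read-out (CellTiter-Glo, 30 min at room temperature) measured cell viability in the same wells as the ARE beta-lactamase reporter. HepG2 ARE-bla cells were treated with compounds for 16 hrs at 37C/5% CO2.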

Measured: Potency

CCCOC(=O)c1ccc(C(=O)OCCC)nc1
inactive: [1] | [2] | [3] | [4] | [5] | [6] | [7] | [8] | [9] | [10] | [11] | [12]

CC(C)=CC=O
inactive: [1] | [2] | [4] | [5] | [6] | [7] | [8] | [9] | [13] | [10] | [12] | [14] | [15] | [16]

CCCC(=O)O[C@]1(C(=O)COC(=O)CC)CC[C@H]2[C@@H]3CCC4=CC(=O)CC[C@]4(C)[C@H]3[C@@H](O)C[C@@]21C
inactive: [1] | [2] | [17] | [4] | [18] | [6] | [7] | [8] | [9] | [13] | [11] | [12] | [14] | [15] | [16]

CCn1nc(C)c2c1C(=O)NCC(c1ccc(O)cc1)=N2
inactive: [1] | [2] | [6] | [7] | [8] | [9] | [10] | [12] | [14] | [16]

CSc1ccc(Oc2ccc(S(N)(=O)=O)cc2CN(C)C)cc1C
inactive: [1] | [2] | [17] | [18] | [5] | [6] | [9] | [11] | [14]

CCCCC(CC)C(=O)OCCOCCOCCOCCOC(=O)C(CC)CCCC (configuration not stated)
inactive: [1] | [2] | [17] | [4] | [18] | [5] | [6] | [7] | [8] | [9] | [11] | [12] | [14] | [15] | [16]

COc1cc2[nH]c(=O)[nH]c(=O)c2cc1OC
inactive: [1] | [2] | [17] | [4] | [18] | [6] | [7] | [8] | [9] | [10] | [12] | [14] | [15] | [16]

CCC(=O)Oc1ccc(/C(CC)=C(\CC)c2ccc(OC(=O)CC)cc2)cc1
inactive: [1] | [2] | [18] | [8] | [12] | [15]
active: [7] 54.9 µM | [16] 54.9 µM

COc1cc2ncnc(Nc3ccc(F)c(Cl)c3)c2cc1OCCCN1CCOCC1
active: [7] 29.8 µM
inactive: [1] | [2] | [17] | [5] | [6] | [11] | [14] | [15] | [16]
